Assay results taken from PubChem BioAssay (NCATS).
Results filed as inconclusive are left out. Values without a mark were called inactive. Calls come from the whole dose curve; as a rule, active = well fitted inhibition curve with a large enough effect; inconclusive = small, poorly fitted or top-dose-only effect; inactive = flat fitted curve, though single readings scatter.

Molecular target: Calcium and integrin-binding protein 1 (Homo sapiens) (UniProt Q99828)
Assay: Primary qHTS for Identification of Calcium Integrin Binding Protein 1 (CIB1) Competitor (AID 1508620); note: top concentration of the series differs between compounds
Settings: CIB1-GST / FITC-alphaIIb peptide fluorescence polarization; series mostly up to 57.7 µM; activity change, negative = inhibition: at the top concentration
Procedure, shortened: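 Fluorescence polarization competition: GST-tagged CIB1 (1 uM final) preincubated with compound 15 min at room temperature, then FITC-labelled alphaIIb peptide (100 nM final) added. After 15 min at room temperature, polarization read at Ex 480/Em 540.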
% is set by controls: 0 for no effect and ±100 for the full control effect.

Sequence of Calcium and integrin-binding protein 1 (Homo sapiens) (Q99828 whole entry, looked up): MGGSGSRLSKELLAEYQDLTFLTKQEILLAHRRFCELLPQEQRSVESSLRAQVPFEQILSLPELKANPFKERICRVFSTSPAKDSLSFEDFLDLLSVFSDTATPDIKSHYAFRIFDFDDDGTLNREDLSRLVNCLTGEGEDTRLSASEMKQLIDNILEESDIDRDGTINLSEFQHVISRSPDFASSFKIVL

SMILES	activity change, negative = inhibition
CC(=O)OCC(Cc1ccccc1)NC(=O)C(Cc1ccccc1)NC(=O)c1ccccc1 (stereo not given)	-14.7%
CC1(C)CC[C@]2(C(=O)O[C@@H]3O[C@H](CO)[C@@H](O)[C@H](O)[C@H]3O)CC[C@]3(C)C(=CCC4[C@@]5(C)CC[C@H](OC6OC(C(=O)O)C(OC7OC(CO)C(O)C(O)C7O)C(O)C6O)C(C)(C)C5CC[C@]43C)C2C1 (stereo not given in full)	6.47% [at 30.2 µM]
CC(=O)NC1CC(=O)C23C(=O)NC(Cc4c[nH]c5ccccc45)C2C(C)=C(C)C(O)C3/C=C/CC(C)/C=C(/C)C(O)C1O (stereo not given)	2.14% [at 30.2 µM]
C=C(C(=O)O)[C@@H]1CC[C@@]2(C)CCC[C@@](C)(O)[C@@H]2C1	2.06% [at 114 µM]
CC(=O)c1ccc(O[C@@H]2OC[C@@H](O)[C@H](O)[C@H]2O[C@]2(CO)O[C@H](CO)[C@@H](O)[C@@H]2O)c(O)c1	-3.97%
CC1CC(=O)[C@]2(O)C(C(=O)OCCc3ccc(O)cc3)=CO[C@@H](O[C@@H]3O[C@H](CO)[C@@H](O)[C@H](O)[C@H]3O)[C@H]12 (stereo not given in full)	-4.16%
CC(=O)OCC1=CCC2C(C)(C)CCCC2(C)C12CCC(C)(CC(=O)O)O2 (stereo not given)	-1.92%
CC(=O)O[C@@H]1C(=O)C(C)=C(CCC(C)CC(=O)O)[C@@]2(C)CCCC(C)(C)C12 (stereo not given in full)	-10.4%
C[C@@H]1O[C@@H](O[C@H]2[C@H](O[C@H]3[C@H](O[C@H]4CC[C@@]5(C)C(CC[C@]6(C)C5CC=C5[C@@H]7CC(C)(C)C[C@@H](O)[C@]7(C)CC[C@]56C)C4(C)C)O[C@H](C(=O)O)[C@@H](O)[C@@H]3O)O[C@H](C(=O)O)[C@H](O)[C@@H]2O)[C@H](O)[C@H](O)[C@H]1O (stereo not given in full)	4.67% [at 30.2 µM]
C[C@H]1[C@H](C)CC[C@]2(C(=O)O)CC[C@]3(C)C(=CCC4[C@@]5(C)C[C@@H](O)[C@H](O)C(C)(C)C5CC[C@]43C)[C@H]12 (stereo not given in full)	-4.34%
CC(C)(O)[C@@H]1CC[C@]2(CO)[C@@H](O)CC[C@](C)(O)[C@H]2[C@@H]1O[C@@H]1O[C@H](CO)[C@@H](O)[C@H](O)[C@H]1O	3.82%
Cc1ccc(C)c(S(=O)(=O)n2cnc3ccccc32)c1	-2.81% [at 114 µM]
O=C(OC[C@H]1O[C@H](O[C@H]2CO[C@H](CO)[C@@H](O)[C@@H]2O)[C@H](O)[C@@H](O)[C@H]1O)c1ccccc1	2.17%
CC(C)(Oc1ccc(-c2nc3cc(Cl)ccc3s2)cc1)C(=O)O	1.14% [at 114 µM]
C/C1=C\CC[C@]2(C)O[C@H]2C(=O)c2c(C)coc2C1	-0.99% [at 114 µM]
CC(=O)O[C@H]1[C@H](O[C@H]2CC[C@]34C[C@]35CC[C@]3(C)[C@@H]([C@@]6(C)CC[C@@H](C(C)(C)O)O6)[C@@H](O)C[C@@]3(C)[C@@H]5C[C@H](O[C@@H]3O[C@H](CO)[C@@H](O)[C@H](O)[C@H]3O)[C@H]4C2(C)C)OC[C@@H](OC(C)=O)[C@@H]1O	-4.56% [at 114 µM]
COc1ccc(C2OCC3C(c4cc(OC)c5c(c4)OCO5)OCC23)cc1OC (stereo not given)	-1.31%
C=C1C(O)CC2C(C(=O)O)=COC(O[C@@H]3O[C@H](COC(=O)c4ccc(O)cc4)[C@@H](O)[C@H](O)[C@H]3O)C12 (stereo not given in full)	-4.17%
C[C@@H]1CC[C@]2(C(=O)O[C@@H]3O[C@H](CO[C@@H]4O[C@H](CO)[C@@H](O[C@@H]5O[C@@H](C)[C@H](O)[C@@H](O)[C@H]5O)[C@H](O)[C@H]4O)[C@@H](O)[C@H](O)[C@H]3O)CC[C@]3(C)C(=CCC4[C@@]5(C)C[C@@H](O)[C@H](O)[C@@](C)(CO)C5CC[C@]43C)C2[C@H]1C (stereo not given in full)	1.59% [at 30.2 µM]
CC1(C)C[C@H](O)C[C@@]2(C)[C@H]1[C@H](O)C=C1COC(=O)[C@@]12O	5.76% [at 114 µM]
C/C=C1/[C@H](O[C@@H]2O[C@H](CO)[C@@H](O)[C@H](O)[C@H]2O)OC=C(C(=O)OC)[C@H]1CC(=O)OCCc1ccc(O)c(O)c1	0.228%
COc1ccc(O[C@@H]2O[C@H](CO)[C@@H](O)[C@H](O)[C@H]2O)cc1OC	1.6%
C=CC(C)(O)CC/C=C(\C)C1CC=C(C)C(=O)O1 (stereo not given)	-0.496% [at 114 µM]
C[C@@H]1O[C@@H](O[C@H]2[C@H](O[C@H]3[C@H](O[C@H]4CC[C@@]5(C)C(CC[C@]6(C)C5CC=C5[C@@H]7CC(C)(C)C[C@@H](O)[C@]7(C)CC[C@]56C)[C@@]4(C)CO)O[C@H](C(=O)O)[C@@H](O)[C@@H]3O)O[C@H](C(=O)O)[C@H](O)[C@@H]2O)[C@H](O)[C@H](O)[C@H]1O (stereo not given in full)	0.147% [at 30.2 µM]
CC1=CC2=C(C)C(=O)C(C)(O)C(O)C2CO1 (stereo not given)	-8.18% [at 114 µM]
